Screening data deposited in PubChem by National Center for Advancing Translational Sciences (NCATS).
Shown are actives, neighbours in structure and some others; about 5.7% of the full set was active somewhere.
Giardia killer = Giardia lamblia killing | Giardia lamblia trophozoite viability | 0.15% of 340,000 active | activity change, % at 7.66 µM, hits read low; in the data active = activity change below about -80%; inconclusive = between about -30% and that limit;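 also: parasites exposed to compound for two days anaerobically before the ATP read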
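Each well holds 100 Giardia trophozoites and compound. After two days (48 hrs) at 37 deg C in anaerobic conditions, ATP is quantified by luminescence.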
PI4K2A inh = PI4K2A (human) kinase inhibition | Q9BTU6 | purified PI4K2A, ADP-Glo luminescence, 1 h; active compounds read low | activity change, negative = inhibition, % at 76.9 µM | 0.13% of 420,000 active | AID 1346378; in the data active = activity change below about -50%; inconclusive = mostly about -30% to -49%;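 also: -100% = wells without enzyme as full effect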
Target sequence (Q9BTU6 whole entry, looked up): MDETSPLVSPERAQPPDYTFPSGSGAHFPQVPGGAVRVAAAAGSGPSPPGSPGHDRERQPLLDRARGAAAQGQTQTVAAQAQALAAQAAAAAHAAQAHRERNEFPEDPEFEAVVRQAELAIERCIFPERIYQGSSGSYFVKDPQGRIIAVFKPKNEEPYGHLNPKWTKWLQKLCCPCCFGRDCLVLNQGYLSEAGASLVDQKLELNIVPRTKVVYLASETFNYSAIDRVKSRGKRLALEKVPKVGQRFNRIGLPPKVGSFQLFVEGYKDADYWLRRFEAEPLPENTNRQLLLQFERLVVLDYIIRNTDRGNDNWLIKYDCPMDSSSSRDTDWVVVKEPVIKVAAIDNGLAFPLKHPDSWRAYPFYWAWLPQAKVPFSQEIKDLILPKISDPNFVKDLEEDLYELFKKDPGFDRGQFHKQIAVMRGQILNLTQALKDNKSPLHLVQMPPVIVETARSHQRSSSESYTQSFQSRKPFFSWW
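In this quantitative HTS, ADP production by PI4K2A was quantified luminescently after 1 h at ambient temperature; 100 microM adenosine served as plate-quality control.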
Nrf2 inh = Nrf2 pathway inhibition; A549 ARE-Fluc reporter, luciferase luminescence, 18-24 h; Potency, µM (doses to about 46 µM), for the others: at the top dose activity change, negative = inhibition, actives largely listed as inhibitors; 2.1% of 360,000 active; also: potency is read from the fitted curve at half-maximal effect; nearly all actives have a fitted effect of over 60% in size
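Two sequential reads on A549 ARE_Fluc cells exposed to compound for 18-24 h: a CellTiter-Fluor fluorescence read for viability, then a luciferase luminescence read for Nrf2/ARE activity.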
KB-V1 MDR tox = kills drug-selected multidrug resistant KB-V1 cells; 3.4% of 400,000 active; KB-V1 MDR cells viability, CellTiter-Glo, 72 h; Potency, µM (highest dose often 46.1 µM), actives largely listed as cytotoxic; AID 1347076; also: potency is read from the fitted curve at half-maximal effect; nearly all actives have a fitted effect of over 60% in size
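Cells of the MDR subline KB-V1 are plated, dosed with compound at multiple concentrations, and incubated 72 h at 37 degrees C; CellTiter-Glo is then added and luminescence read after 10 min.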
A549 viability = kills or reduces viability of A549 cells in Nrf2 counter-screen. A549 ARE-Fluc cells, CellTiter-Fluor viability, 18-24 h. Potency, µM (series often up to 46 µM), without a hit: at the highest dose activity change, negative = cytotoxicity, actives largely listed as inhibitors. 0.16% of 390,000 active. AID 504648; also: potency is read from the fitted curve at half-maximal effect
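A549 ARE-Fluc cells in 5% FBS OPTI-MEM, 5000 cells/well, rested 2 h then exposed to compounds in concentration-response for 18-24 h at 37 °C. Viability by CellTiter-Fluor fluorescence (Ex 405/Em 525) after 30 min; luciferase luminescence (BugLite, 15 min, RT) read afterwards.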
KB-3-1 cytotox = kills parental KB-3-1 adenocarcinoma cells | KB-3-1 viability, CellTiter-Glo ATP luminescence, 72 h | Potency, µM (series often up to 46.1 µM), actives largely listed as cytotoxic | 1.4% of 400,000 active; also: potency is read from the fitted curve at half-maximal effect; nearly all actives have a fitted effect of over 60% in size
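Luminescent ATP read-out (CellTiter-Glo) measures survival of drug-naive KB-3-1 cells after 72 h compound exposure at 37 °C. Titration series was screened from lowest to highest concentration, with DMSO vehicle plates as background controls.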
* marks the source's active call; other numbers are inactive results; i = inactive; ? = inconclusive; . = no result given; ! = a repeat was not active; [ ] = remark or other dose. Unless noted, calls follow the shape of the dose curve; as a rule, active = well fitted curve in the direction sought with a large enough effect; inconclusive = small, poorly fitted or top-dose-only effect, or another doubt; inactive = no such curve, though single readings can be large; an effect the other way counts as inactive or inconclusive. Unless noted, % is scaled to controls: 0 for no effect and ±100 for the full control effect.

SMILES | Giardia killer | PI4K2A inh | Nrf2 inh | KB-V1 MDR tox | A549 viability | KB-3-1 cytotox
CCn1c(SCC(=O)N2CCCc3ccccc32)nc2c1c(=O)n(C)c(=O)n2C | 0.4 | 1.4 | . | 2.91µM* | -1.4% | ?
Cc1cc(=O)[nH]c(NN=Cc2cc(Br)ccc2O)n1 | -2.3 | 1.5 | -12.2% | 0.581µM* | -3.0% | ?
COc1ccc(F)cc1-c1cc(C(C)=O)c2n(c1=O)CCC2 | . | -2.1 | . | . | . | .
COc1ccc(-c2c/c(=N\c3nc(-c4ccccc4)c(C)s3)c3ccccc3o2)cc1O | 6.6 | -9.2 | ? | 5.8µM* | ? | 5.17µM*
COc1ccc(NS(=O)(=O)c2ccc3c(c2)CCC(=O)N3)cc1 | . | . | -12.4% | . | 0.1% | .
O=[N+]([O-])c1cc(CN2CCN(c3cccc(C(F)(F)F)c3)CC2)c2cccnc2c1O | 7.2 | -11.6 | ? | ? | ? | 3.66µM*
Cc1cc(C)n2nc(SCc3nnc(SCc4ccccc4C)s3)nc2n1 | -4.9 | 0.2 | ? | 20.6µM* | -11.9% | i
C=CCN(CC=C)S(=O)(=O)c1ccc2nc(NC(=O)C(C)C)sc2c1 | -5.2 | 0.6 | . | ? | ? | 3.66µM*
Cc1nc2ccccc2n1CCc1nc2c3ccccc3nc(SCc3ccc(C#N)cc3)n2n1 | . | 7.8 | . | i | -7.7% | i
CN(C)S(=O)(=O)c1cc(NC(=O)CSc2nn(-c3ccc(Cl)cc3)c(=S)s2)ccc1Cl | -13.9 | -0.4 | ? | 16.4µM* | -25.8% | ?
O=C(CSc1ccc(-c2ccccc2)nn1)N1CCN(c2ccccc2)CC1 | -24.6 | 2.6 | -15.9% | i | 13.6% | i
Cc1ccc(-c2cn3c(=O)cc(C)[nH]c3n2)cc1 | ? | 0.8 | 5.8µM* | i | -15.3% | i
Cc1nc(SCC(=O)NC(C)c2ccccc2)c2oc3ccccc3c2n1 (stereo not given) | -2.9 | 4.6 | ? | 5.17µM* | 5.7% | i
Cc1nc2c(-c3ccc(F)cc3)c(C)[nH]n2c(=O)c1Cl | 1.1 | -18.1 | 2.8% | i | 4.6% | 10.3µM*
O=S(=O)(c1ccccc1Br)N1CCN(c2nc(-c3ccccc3)nc3ccccc23)CC1 | -9.8 | . | 0.0% | i | 0.4% | i
CC(C)(C)OC(=O)NCc1ccc(CNC(=O)c2ncn(Cc3ccccc3)c2C(=O)NCc2ccc(CNC(=O)OC(C)(C)C)cc2)cc1 | -0.9 | 1.8 | 0.5% | i | 7.2% | i
CN(C)CCn1c2c(c(SCC(=O)Nc3ccc(F)cc3F)nc1=O)CCC2 | . | 5.9 | . | . | 7.0% | .
CC(=O)Nc1cccc(-c2ccnc3c2CC(C)(C(=O)NCc2ccc(F)c(F)c2)O3)c1 (stereo not given) | . | -2.0 | . | ? | . | 14.6µM*
CCOC(=O)c1[nH]c(C)c(C(=O)NCCc2ccc(OC)cc2)c1C | -6.6 | 2.9 | . | 14.6µM* | 2.5% | i
COCCCN1CC(=O)N2C(c3ccccc3)c3[nH]c4ccccc4c3C[C@H]2C1=O (stereo not given in full) | 0.1 | 8.0 | 6.7% | i | 3.2% | i
CC(C)(C)C(=O)CSc1n[nH]c(-c2ccccc2)n1 | . | . | . | i | . | i
COc1cc(C2CC(=O)N(Cc3ccc(F)cc3)c3ccccc3S2)cc(OC)c1OC (stereo not given) | . | 7.8 | 16.4µM* | 11.6µM* | -20.4% | ?
Cc1ccccc1Cc1c(C)nc2c(-c3ccccc3)c(C)[nH]n2c1=O | . | -4.4 | 18.4µM* | ? | ? | ?
Cc1ccc2nc(SCC(=O)Nc3ccc(F)c([N+](=O)[O-])c3)[nH]c2c1 | -4.2 | -0.7 | 9.5% | 20.6µM* | -1.8% | i
Cc1c(NS(=O)(=O)c2cccs2)cccc1-c1nc2cccnc2s1 | -27.0 | 2.3 | 3.8% | i | -2.8% | i
SMILES | Giardia killer | PI4K2A inh | Nrf2 inh | KB-V1 MDR tox | A549 viability | KB-3-1 cytotox
CCN(Cc1cc2cc(C)ccc2[nH]c1=O)C(=O)c1cccc(OC)c1 | 27.4 | 2.9 | -12.5% | 9.2µM* | -2.1% | i
COc1cccc(N2CCN(c3c(C#N)c(C(F)(F)F)nn3C)CC2)c1 | -8.5 | 0.0 | ? | 13µM* | -5.7% | i
CCOc1ccc(OCC)c(NC(=O)CCn2c(=O)oc3ccccc32)c1 | 14.6 | -0.9 | -1.1% | 8.2µM* | -0.9% | i
CCOC(=O)c1[nH]c(C)c(C(=O)Nc2ccc(C)c(F)c2)c1C | -1.7 | 4.5 | ? | 2.91µM* | ? | ?
CCOC(=O)C[n+]1cccc(Br)c1 | . | . | . | i | . | i
Nc1c(-c2ccccc2)c(CSc2nc3ccccc3[nH]2)nn1-c1ccc(Cl)cc1 | 2.5 | -0.5 | ? | i | ? | ?
COc1cc(O)c(C(CC(=O)N2CCC(Cc3ccccc3)CC2)c2ccc(OC)c(OC)c2)c(OC)c1 (stereo not given) | . | . | . | ? | . | i
COc1ccccc1/C=C/C(=O)c1cc(Br)ccc1OC(=O)c1ccco1 | 3.5 | 36.8 | 25.9µM* | ? | ? | ?
O=C(Cn1c(=O)oc2ccccc21)NCc1ccccc1Cl | . | 1.8 | . | . | 2.7% | .
CCOc1c(Br)cc(CNc2ccc3c(c2)OCCO3)cc1OC | 22.4 | -3.7 | 0.5% | 4.11µM* | ? | 2.06µM*
CCOC(=O)N1CCC(N(CCCOC)C(=O)Nc2cccc(OC)c2)CC1 | -17.1 | -4.3 | 4.2% | i | 0.0%[1.84 µM] | i
C(=Nc1ccc(/C=C/c2ccnc3ccccc23)cc1)c1ccco1 | . | . | . | i | . | i
CCOc1ccccc1C(=O)N1CCN(c2cccc(Cl)c2)CC1 | -6.8 | 3.7 | 3.5% | i | ? | i
Nc1ccc(N2CCN(c3cccc(Cl)c3)CC2)cc1 | 5.5 | 0.6 | ? | 20.6µM* | 0.7% | ?
COc1ccc(CN(CC2CCC(C(=O)O)CC2)C(=S)Nc2ccc(C)c(Cl)c2)cc1 (stereo not given) | -4.6 | -3.9 | ? | i | -7.2% | i
COc1ccc(C(NC(C)=O)c2ccc3cccnc3c2O)cc1OC (stereo not given) | . | . | . | i | . | ?
